Measurements taken from the supplement of paper PMC10941209.

Each compound was assayed on HFF (assay: cell viability relative to DMSO control; higher = less cytotoxic). Settings: 1 µM; 72 h.
Protocol: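 Single-dose cytotoxicity screen of the MMV Pandemic Response Box at 1 uM on human foreskin fibroblasts (HFF), 72 h at 37 C. Viability measured by MTT (OD 550 nm) and normalised to the DMSO control (% survival).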
Compound `O=C(NCc1ccc2c3c(cccc13)C(=O)N2)c1cccs1` has a cell viability of 62.2%.
In the case of `CCCCCCCc1[nH]c2ccccc2c(=O)c1O`, the cell viability is reported as 62%.
`Nc1cccc(-c2nc(N)nc(NC3Cc4ccccc4C3)n2)c1` was tested, and the cell viability was 68.2%.
With `CC(=O)N[C@H](C)C(=O)N[C@H](Cc1ccccc1)C(=O)O` the cell viability was 61.1%.
Compound `Cc1cc(C2CCCCC2)n(O)c(=O)c1` has a cell viability of 78.2%.
`COc1cc(Cc2cc(N)nc(N)n2)cc(OC)c1OC` gave a cell viability of 65.1%.
`C[C@H]1CC[C@@]2(O)C(C)(C)[C@@H]3CC[C@@]2(C)[C@H]1C3` was tested, and the cell viability was 65.2%.
Work on `CCCCc1ccc(-c2cc(C(=O)O)cc(-c3ccc(Cl)cc3)n2)cc1` yielded a cell viability of 68.9%.
In the case of `Cc1c(OCC(F)(F)F)ccnc1C[S+]([O-])c1nc2ccccc2[nH]1` (configuration not stated), the cell viability is reported as 66.4%.
For `Nc1ccc(-c2nc3cc(C(F)(F)F)ccc3n2C23CC4CC(CC(C4)C2)C3)cc1`, the cell viability was 66.3%.
With `COc1cc2c(O)c3c(c(-c4ccc5c(c4)OCO5)c2cc1OC)C(=O)OC3` the cell viability was 66.8%.
For `Fc1ccc2c(/C=C/c3nnn[nH]3)c[nH]c2c1`, the cell viability was 71.2%.
In the case of `O=c1ccc2ncc(=O)n3c2n1CC3CN1CCC(NCc2cc3c(cn2)OCCC3)CC1` (configuration not stated), the cell viability is reported as 60%.
`CC1=C(/C=C/C(C)=C/C=C/C(C)=C/C(=O)Nc2ccc(O)cc2)C(C)(C)CCC1` gave a cell viability of 70.8%.
`CCN(CC)CCn1c(=N)n(CC(O)COc2ccc(Cl)cc2Cl)c2ccccc21` (configuration not stated) was tested, and the cell viability was 60.7%.
`O=c1oc2ccc(Br)cc2cc1CSc1ncc[nH]1` was tested, and the cell viability was 74.7%.
Compound `CN(C)[C@@H]1C(=O)C(C(N)=O)=C(O)[C@@]2(O)C(=O)C3=C(O)c4c(O)c(NC(=O)CN5CCCC5)cc(F)c4C[C@H]3C[C@@H]12` has a cell viability of 66%.
In the case of `O=C1NC(=S)N/C1=C\c1cc(Br)cc(Br)c1O`, the cell viability is reported as 72.6%.
For `COc1ccc(SC(=O)N[C@H](CCC(=O)O)C(=O)O)cc1`, the cell viability was 59.7%.
In the case of `CC(Cc1ccccc1)C(=O)Nc1ccc(Cl)cc1C(=O)O` (configuration not stated), the cell viability is reported as 65%.
For `O=C(Nc1nnc(-c2ccc(Cl)cc2)o1)c1nc2ccccc2s1`, the cell viability was 65.8%.
For `CSC[C@H]1CN(Cc2c[nH]c3c(N)ncnc23)C[C@@H]1O`, the cell viability was 61.5%.
Work on `CC(C)(C)c1ccc(Oc2ccc(N)cc2)cc1` yielded a cell viability of 68.3%.
Compound `COc1c(NC(=O)[C@H]2CC[C@@H](COc3ccc([N+](=O)[O-])cc3)CC2)c(F)cc2c(=O)c(C(=O)O)cn(C3CC3)c12` has a cell viability of 62.8%.
In the case of `c1ccc(Cn2c(-c3ccccn3)nc3ccccc32)cc1`, the cell viability is reported as 63.2%.
Work on `Cc1cc(NS(=O)(=O)c2ccc(-c3ccc(F)cc3F)cc2)no1` yielded a cell viability of 69.4%.
Compound `Nc1nc2c(Cc3cccnc3)c[nH]c2c(=O)[nH]1` has a cell viability of 65.2%.
For `CCN(CC)S(=O)(=O)c1ccc(Cl)c(C(=O)Nc2sc3c(c2C#N)CCCC3)c1`, the cell viability was 60.2%.
With `O=C(NC1CCCc2c1[nH]c1ccc(Cl)cc21)c1ccccn1` (configuration not stated) the cell viability was 67.4%.
With `Oc1c(C(Nc2ccccn2)c2ccccc2)ccc2cccnc12` (configuration not stated) the cell viability was 69.9%.
`NS(=O)(=O)c1ccc(NC(=O)NC(c2ccccc2)c2ccccc2)cc1` showed a cell viability of 72.8%.
`CC1CN(c2ncnc3c2c(-c2ccccc2)cn3-c2ccc(F)cc2)CC(C)O1` (configuration not stated) gave a cell viability of 75.3%.
For `COc1ccc2c(c1OC)C(=O)OC2C1c2c(cc3c(c2OC)OCO3)CCN1C` (configuration not stated), the cell viability was 74.8%.
Work on `CCOc1noc2cc(OCCC3CCN(c4ccc(C)nn4)CC3)ccc12` yielded a cell viability of 53%.
`Nc1nc(=O)[nH]cc1F` was tested, and the cell viability was 64.8%.
With `CCCCc1ccc(S(=O)(=O)Nc2cc(C)on2)cc1` the cell viability was 63.3%.
Work on `CCNC(=O)Nc1cn2c(-c3ncc(CC)cn3)cc(-c3cccnc3)cc2n1` yielded a cell viability of 71.6%.
